# Counter-ions that a name gives are not always drawn.
# Test system: HeLa MZ
# Experiment: filipin (cholesterol) integrated intensity within LBPA endosomes, Z-score; higher = more cholesterol in LBPA endosomes
# Conditions: compound concentration in added solution (µM; 5 µl added to 20 µl cells): 10; 18 h
# Method in brief: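 Four 20× images per well were taken of HeLa MZ or A431 cells that had been seeded at 3,500 per well in 20 µl onto 5 µl of 10 µM compound solution in duplicate 384-well imaging plates. Before imaging, cells were incubated 18 h, fixed in 4% PFA and stained with 6C4 anti-LBPA antibody, filipin, propidium iodide and CellTracker green. Values are Z-scores normalised in AcuityXpress from MetaXpress-derived per-cell integrated LBPA or filipin intensity, either whole-cell or within LBPA endosomes.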
row,Compound,filipin (z-score)
1,OCCN1CCN(CCCN2c3ccccc3C=Cc3ccccc32)CC1 [Opipramol dihydrochloride],1.15
2,COc1cc(NS(=O)(=O)c2ccc(N)cc2)ncn1 [Sulfamonomethoxine],-0.344
3,Cc1cc(-c2ccccc2)nnc1NCCN1CCOCC1 [Minaprine dihydrochloride],-0.625
4,Clc1ccc2nsnc2c1NC1=NCCN1 [Tizanidine HCl],-0.219
5,CN(C)CCOC(c1ccccc1)c1ccccc1 [Diphenhydramine hydrochloride],-0.0904
6,CN(C)CCCO[C@@H]1[C@H]2OC(C)(C)O[C@H]2O[C@@H]1[C@H](O)CO [Amiprilose hydrochloride],-0.492
7,NC(=O)N/N=C/c1ccc([N+](=O)[O-])o1 [Nitrofural],-0.689
8,N[C@@H](C(=O)N[C@@H]1C(=O)N2C(C(=O)O)=C(Cl)CS[C@H]12)c1ccccc1 [Cefaclor hydrate],-0.558
9,COc1ccc(C(=O)NCc2ccc(OCCN(C)C)cc2)cc1OC [Itopride],-0.36
10,CC1(C)O[C@@H]2C[C@H]3[C@@H]4C[C@H](F)C5=CC(=O)C=C[C@]5(C)[C@@]4(F)[C@@H](O)C[C@]3(C)[C@]2(C(=O)CO)O1 [Fluocinolone acetonide],-0.367
11,NCC[C@H](O)C(=O)N[C@@H]1C[C@H](N)[C@@H](O[C@H]2O[C@H](CN)[C@@H](O)[C@H](O)[C@H]2O)[C@H](O)[C@H]1O[C@H]1O[C@H](CO)[C@@H](O)[C@H](N)[C@H]1O [Amikacin hydrate],-0.666
12,CC(C)c1c(C(=O)Nc2ccccc2)c(-c2ccccc2)c(-c2ccc(F)cc2)n1CC[C@@H](O)C[C@@H](O)CC(=O)O [Atorvastatin],-0.45
13,CCOC(=O)O[C@]1(C(=O)COC(=O)CC)CC[C@H]2[C@@H]3CCC4=CC(=O)C=C[C@]4(C)[C@H]3[C@@H](O)C[C@@]21C [Prednicarbate],-0.201
14,CC(=O)N[C@@H](CS)C(=O)O [Acetylcysteine],-0.456
15,CCCCC(CC)CN1CN(CC(CC)CCCC)CC(C)(N)C1 (stereo unspecified) [Hexetidine],-0.116
16,Cc1ccc2c(c1)c1c3n2CCNC3CCC1 (stereo unspecified) [Pirlindole mesylate],0.263
17,CCN1CCN(C(=O)N[C@@H](C(=O)N[C@@H]2C(=O)N3[C@@H]2SC(C)(C)[C@@H]3C(=O)O)c2ccccc2)C(=O)C1=O [Piperacillin sodium salt],-0.478
18,NC(=O)N1c2ccccc2C=Cc2ccccc21 [Carbamazepine],-0.687
19,CN1CCC(=C2c3ccccc3C=Cc3ccccc32)CC1 [Cyproheptadine hydrochloride],0.976
20,CC(=O)c1ccc(S(=O)(=O)NC(=O)NC2CCCCC2)cc1 [Acetohexamide],-0.673
21,CNNCc1ccc(C(=O)NC(C)C)cc1 [Procarbazine hydrochloride],-0.664
22,CC(C)NNC(=O)c1ccncc1 [Iproniazide phosphate],-0.477
23,Cc1cc(-n2c(=O)[nH]c(=O)n(C)c2=O)ccc1Oc1ccc(SC(F)(F)F)cc1 [Toltrazuril],-0.457
24,Cc1c(NC(=O)c2cccnc2)c(=O)n(-c2ccccc2)n1C [Nifenazone],-0.754
25,C[C@@H](O)[C@H]1C(=O)N2C(C(=O)O)=C(SCCNC=N)C[C@H]12 [Imipenem],-0.385
26,CN(C)CC/C=C1\c2ccccc2CSc2ccccc21 [Dosulepin hydrochloride],0.976
